Most compounds without a hit are left out; they make up all but 12% or so of the library.
G9a inh = inhibitors of human histone lysine methyltransferase G9a; G9a H3K9 monomethylation, AlphaScreen, 2 h; Q96KQ7; 350,000 tested, 8.8% active; Potency, µM (top dose mostly 102 µM), hits mostly inhibitors; AID 504332; also: nearly all actives have a fitted effect of over 75% in size
Target sequence (Q96KQ7 913-1193 limits assumed): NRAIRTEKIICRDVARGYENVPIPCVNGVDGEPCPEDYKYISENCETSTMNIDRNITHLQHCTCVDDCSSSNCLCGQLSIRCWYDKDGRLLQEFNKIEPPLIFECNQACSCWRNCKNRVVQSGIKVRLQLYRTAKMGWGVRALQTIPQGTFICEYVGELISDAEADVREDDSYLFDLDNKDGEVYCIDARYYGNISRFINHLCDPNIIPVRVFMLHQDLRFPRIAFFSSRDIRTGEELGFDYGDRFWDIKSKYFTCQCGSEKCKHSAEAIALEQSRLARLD
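Enzyme 20 nM + cpd, 15 min RT; add b-H3K9 pep 500 nM / SAM 20 uM; 2 h RT; anti-H3K9me1 Ab 0.5 ug/mL + SA donor / anti-rabbit acceptor beads 20 ug/mL each, 10 min; AlphaScreen read.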
L3MBTL1 inh = inhibitors of human L3MBTL1. Q9Y468. AlphaScreen L3MBTL1–H3K9me1 peptide binding. Potency, µM (titrated, usually from 57.1 µM), most hits filed as inhibitors. 230,000 tested, 0.66% active. AID 485360; also: nearly all actives have a fitted effect of over 60% in size
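First, the protein-peptide complex forms for 30 min at room temperature (L3MBTL1 50 nM, biotinylated H3K9me1 peptide 75 nM). Next, compounds are pin-transferred and incubated 30 min. Finally, AlphaScreen beads are added and read after 30 min.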
Sfp inh = inhibitors of Bacillus subtilis Sfp phosphopantetheinyl transferase. 310,000 tested, 3.5% active. Biochemical Sfp PPTase activity, qHTS. AID 1490. Potency, µM, actives largely listed as inhibitors;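 also: the enzyme is Sfp with the accession as filed and its product quenches rhodamine fluorescence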
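Buffer: 50 mM Hepes-Na pH 7.6, 10 mM MgCl2, 0.01% Nonidet P-40, 0.01% BSA. Enzyme 15 nM, pre-exposed to compound 15 min; substrates then added and fluorescence change tracked over 30 min.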
JMJD2A Tudor = JMJD2A Tudor domain (human) inhibition | O75164 | AlphaScreen JMJD2A-Tudor / H3K4me3 peptide binding | Potency, µM (highest dose often 114 µM), hits mostly inhibitors | 390,000 tested, 4.4% active; also: nearly all actives have a fitted effect of over 50% in size
HP1b chromo inh = inhibitors of HP1-beta chromodomain binding to methylated histone tails; P83916; AlphaScreen HP1-beta / biotin-H3K9me3 peptide binding; Potency, µM (top dose mostly 114 µM), hits mostly inhibitors; 390,000 tested, 0.56% active; AID 540317; also: nearly all actives have a fitted effect of over 70% in size
Target sequence (P83916 whole entry, looked up): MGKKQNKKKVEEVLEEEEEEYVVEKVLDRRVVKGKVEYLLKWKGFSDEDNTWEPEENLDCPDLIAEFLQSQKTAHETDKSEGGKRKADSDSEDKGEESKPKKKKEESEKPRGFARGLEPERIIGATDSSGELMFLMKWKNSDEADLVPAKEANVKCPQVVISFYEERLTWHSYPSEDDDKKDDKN
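AlphaScreen: HP1-beta (50 nM) preformed 30 min with biotin-H3(1-18)K9me3 peptide (50 nM) in PBS pH 7.4, 0.01% Tween-20. Compound added for 30 min at RT, then streptavidin donor/nickel chelate acceptor beads (10 ug/mL) for 30 min.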
BAZ2B inh = BAZ2B (human) inhibition | AlphaScreen BAZ2B-H3K14Ac peptide displacement | Potency, µM (doses to about 114 µM), most hits filed as inhibitors | 360,000 tested, 4.4% active; also: nearly all actives have a fitted effect of over 60% in size
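Multi-concentration screen (max 110 uM) measuring displacement of acetylated histone H3 peptide from BAZ2B by AlphaScreen, using 50 nM protein, 50 nM peptide and 10 ug/mL streptavidin donor plus Ni-chelate acceptor beads.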
A number is an active result; [ ] = dose if it differs, or a comment. Calls follow the shape of the dose curve; as a rule, active = well fitted curve in the direction sought with a large enough effect; inconclusive = small, poorly fitted or top-dose-only effect, or another doubt; inactive = no such curve, though single readings can be large; an effect the other way counts as inactive or inconclusive.

Screening O=C1Nc2ccccc2N=C(c2ccccc2)C1N1CCOCC1 (stereo not drawn) returned G9a inh 39.8µM, L3MBTL1 inh inactive, Sfp inh inactive, JMJD2A Tudor inactive, HP1b chromo inh inactive and BAZ2B inh inactive.
CC(C)OC(=O)c1cccc(C(=O)O)n1 was read as G9a inh 2.5µM, L3MBTL1 inh inactive, Sfp inh 50µM, JMJD2A Tudor 7.1µM, HP1b chromo inh inactive and BAZ2B inh inconclusive.
Screening O=C(Nc1cccnc1Cl)C1=NN(c2ccccc2)C(=O)CC1 returned Sfp inh inactive, JMJD2A Tudor inactive, HP1b chromo inh inactive and BAZ2B inh inactive.
Cc1ccc(S(=O)(=O)N2CCCC2)cc1C(=O)NCCN1CCOCC1 was read as G9a inh 79.4µM, Sfp inh inactive, JMJD2A Tudor inactive, HP1b chromo inh inactive and BAZ2B inh inconclusive.
`N#Cc1ccccc1NC(=O)C(=O)NCC(c1cccnc1)N1CCc2ccccc21` (stereo not drawn) gave G9a inh inactive, JMJD2A Tudor inactive, HP1b chromo inh inactive and BAZ2B inh inactive.
Screening CN(Cc1ccon1)C(=O)C1CCC(=O)N(CCc2ccc(Cl)cc2)C1 (stereo not drawn) returned G9a inh inactive[12.7 µM], Sfp inh inactive, JMJD2A Tudor inactive, HP1b chromo inh inactive and BAZ2B inh inactive.
Screening O=C(O)CSc1ncnc2sc3c(c12)CCC3 returned G9a inh inactive, L3MBTL1 inh inactive, Sfp inh inactive, JMJD2A Tudor inactive, HP1b chromo inh inactive and BAZ2B inh 50µM.
CC1=C(C(=O)Nc2cccnc2)C(c2ccccc2Cl)n2nc(-c3ccccc3)nc2N1 (stereo not drawn) was read as G9a inh inactive, JMJD2A Tudor inactive, HP1b chromo inh inactive and BAZ2B inh inactive.
CCN(C(=O)CSc1nnc(SC(C)C)s1)C1CCS(=O)(=O)C1 (stereo not drawn) was read as G9a inh inactive, L3MBTL1 inh inactive, JMJD2A Tudor inactive, HP1b chromo inh inactive and BAZ2B inh inactive.
`Cc1[nH]n(-c2ccccc2)c(=S)c1C=NCCCN=Cc1c(C)[nH]n(-c2ccccc2)c1=S` gave G9a inh 1.8µM, L3MBTL1 inh inactive, Sfp inh inactive, JMJD2A Tudor 2µM, HP1b chromo inh 14µM and BAZ2B inh inconclusive.
`CCOC(=O)Cn1nc(-c2ccccc2)nc1-c1ccccc1` gave G9a inh inactive, L3MBTL1 inh inactive, Sfp inh inactive, JMJD2A Tudor 5.62µM, HP1b chromo inh inactive and BAZ2B inh inactive.
`CNc1nc(-c2ccccn2)nnc1-c1ccccc1` gave G9a inh inactive[12.7 µM], Sfp inh 63µM, JMJD2A Tudor 5.6µM, HP1b chromo inh inactive and BAZ2B inh 0.89µM.
Screening CN1CCN(c2ccc(NC(=O)c3ccc(-c4ccc(Br)cc4)o3)cc2)CC1 returned G9a inh 31.6µM, L3MBTL1 inh inactive[11.4 µM], Sfp inh inconclusive, JMJD2A Tudor 35.5µM, HP1b chromo inh inconclusive and BAZ2B inh 25.1µM.
`COc1ccc(OCCOC(=O)CCS(=O)(=O)c2ccc(C)cc2)cc1` gave G9a inh inactive[12.7 µM], L3MBTL1 inh inactive, JMJD2A Tudor inactive, HP1b chromo inh inactive and BAZ2B inh inactive.
Screening O=C(NC1CCCCC1)c1sc(=S)n2c1[nH]c(=O)c1ccccc12 returned L3MBTL1 inh inactive, Sfp inh inactive, JMJD2A Tudor 56.2µM, HP1b chromo inh inconclusive and BAZ2B inh inconclusive.
Oc1ccc2ccccc2c1C=NCc1ccccc1 was read as G9a inh 28µM, L3MBTL1 inh inconclusive, Sfp inh inactive, JMJD2A Tudor inconclusive, HP1b chromo inh inactive and BAZ2B inh inactive.
For Cc1cc(C)cc(NC(=O)C(=O)NCC(c2ccc3c(c2)OCO3)N2CCN(C)CC2)c1 (stereo not drawn) the results were G9a inh inactive, JMJD2A Tudor inactive, HP1b chromo inh inactive and BAZ2B inh inactive.
`Cc1ccc(S(=O)(=O)Nc2ccc(O)c(S(=O)(=O)c3ccc(C)cc3)c2)cc1` gave Sfp inh inactive, JMJD2A Tudor inactive, HP1b chromo inh inactive and BAZ2B inh inactive.
For COc1ccc(-c2cc(=O)oc3c4c(ccc23)OCN(Cc2ccccc2)C4)cc1 the results were G9a inh inactive, JMJD2A Tudor inactive, HP1b chromo inh inactive and BAZ2B inh inactive.
Screening COc1ccc(OC)c(NC(=O)c2c(NCc3ccc(C)o3)sc3c2CCC(C)C3)c1 (stereo not drawn) returned G9a inh 11µM, JMJD2A Tudor 32µM, HP1b chromo inh inconclusive and BAZ2B inh inconclusive.
Cc1onc(-c2c(Cl)cccc2Cl)c1C(=O)N1CCc2ccccc2C1 was read as G9a inh inactive[0.0925 µM], L3MBTL1 inh inactive, Sfp inh inactive, JMJD2A Tudor inactive, HP1b chromo inh inactive and BAZ2B inh inconclusive.
Screening Cc1nn2cnnc2c(C)c1Cc1c(F)cccc1Cl returned G9a inh inactive, Sfp inh inactive, JMJD2A Tudor inactive, HP1b chromo inh inactive and BAZ2B inh inactive.
Screening CN(C)c1ccc(/C=C/c2c([N+](=O)[O-])c(=O)n(C)c(=O)n2C)cc1 returned G9a inh inactive, Sfp inh inactive, JMJD2A Tudor inactive, HP1b chromo inh inactive and BAZ2B inh inactive.
For Cc1cc(Br)ccc1SCC(=O)OCC(=O)NC1CC1 the results were G9a inh 79µM, L3MBTL1 inh inactive, Sfp inh inactive, JMJD2A Tudor inactive, HP1b chromo inh inactive and BAZ2B inh 79µM.
For CC(C)(C)OC(=O)NCc1nc(N)n[nH]1 the results were G9a inh inactive, L3MBTL1 inh inactive, Sfp inh inactive, JMJD2A Tudor inactive, HP1b chromo inh inactive and BAZ2B inh inactive.
`Cc1c(C(=O)NC(=S)Nc2ccc(NC(=O)c3cccs3)cc2)oc2ccccc12` gave G9a inh 1.4µM, L3MBTL1 inh inactive, Sfp inh 8.9µM, JMJD2A Tudor inactive[11.4 µM], HP1b chromo inh inactive and BAZ2B inh 50µM.
Screening C(=N\N(c1ccccc1)c1ccccc1)/c1ccc(N2CCOCC2)s1 returned G9a inh 12.6µM, L3MBTL1 inh inactive, Sfp inh inactive, JMJD2A Tudor inconclusive, HP1b chromo inh inconclusive and BAZ2B inh inconclusive.
For C/C(=N\NC(=O)COc1ccc(C(C)(C)C)cc1)c1ccc2c(c1)OCCO2 the results were G9a inh inactive, L3MBTL1 inh inactive, Sfp inh inactive, JMJD2A Tudor inconclusive, HP1b chromo inh inactive and BAZ2B inh inactive.
Screening COc1ccc(C(=O)C[n+]2cccc(C)c2)cc1 returned G9a inh 71µM, L3MBTL1 inh inactive, Sfp inh inactive, JMJD2A Tudor inactive, HP1b chromo inh inactive and BAZ2B inh inactive.
For CCOC(=O)c1cc(-c2ccccc2)n(-c2cccc(C(=O)Nc3cccc(C)c3)c2)c1C the results were G9a inh inconclusive, JMJD2A Tudor inconclusive, HP1b chromo inh inactive and BAZ2B inh inactive.

Assay outcomes (PubChem)
